{"source": "PubChem BioAssay AID504634", "about": "(The Scripps Research Institute Molecular Screening Center, 2011)", "note": "Among all 340,000 compounds or so, about 280 (0.082%) were called active. Cut-off read from the data, not from the text of the source: active = inhibition mostly above about 23% (no sharp cut-off); inactive = mostly below about 18%. The sample as a whole holds a higher share of actives than the screen did."}
{"molecular_target": "5-hydroxytryptamine receptor 5A (Homo sapiens) (UniProt P47898)", "sequence (P47898 whole entry, looked up)": "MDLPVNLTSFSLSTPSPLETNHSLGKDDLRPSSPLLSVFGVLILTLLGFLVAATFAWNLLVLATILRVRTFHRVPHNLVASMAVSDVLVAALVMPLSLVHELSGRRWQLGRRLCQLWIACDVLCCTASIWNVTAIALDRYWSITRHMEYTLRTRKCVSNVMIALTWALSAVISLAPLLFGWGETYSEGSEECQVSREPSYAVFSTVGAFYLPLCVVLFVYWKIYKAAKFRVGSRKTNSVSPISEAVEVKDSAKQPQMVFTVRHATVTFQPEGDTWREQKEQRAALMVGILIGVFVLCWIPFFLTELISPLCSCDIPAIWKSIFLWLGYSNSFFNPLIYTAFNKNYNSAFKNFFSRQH", "assay": "inverse agonism at human 5-HT5A receptor – cell-based, luminescence, full-deck HTS, counter-screen for OPRM1-OPRD1 heterodimer inverse agonist project, primary screen (AID 504634);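 note: 0% = cells with DMSO and 100% = no-cell wells with DMSO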", "settings": "HTR5A cell line, at 9.3 µM, hits give high values"}
{"compound": "CC(=O)OC1C2(CC3N4C(=O)C5(CO)SSC4(CC31O)C(=O)N5C)OC(C)C(C)(C)C2=O", "note": "(stereo not given)", "inhibition": "97.6% (active)"}
{"compound": "COC1C(O)C(C)OC(OC2CCC3(C=O)C(CCC4C3CCC3(C)C(C5=CC(=O)OC5)CCC43O)C2)C1O", "note": "(stereo not given)", "inhibition": "-11% (inactive)"}
{"compound": "c1ccc(C2NCc3ccccc3-n3cccc32)cc1", "note": "(stereo not given)", "inhibition": "-5.59% (inactive)"}
{"compound": "COC(=O)C1=C(c2cc3ccccc3s2)C[C@@H]2CC[C@H]1N2C(=O)NC(C)C", "inhibition": "5.09% (inactive)"}
{"compound": "C[C@]12CCC3C(CC[C@H]4[C@H](O)[C@H](O)CC[C@]34C)C1CC[C@@H]2O", "note": "(stereo not given in full)", "inhibition": "-10.8% (inactive)"}
